Laboratory results published in PubChem BioAssay (NCATS).
Values joined by “and” are separate entries in the source; they are usually repeats but may differ in a detail not shown here. Equal entries are not always repeated. Results filed as inconclusive are left out. Entries that show only a call come without a potency. Unmarked numbers belong to inactive results. Active and inactive are the calls of the source. Calls come from the whole dose curve; as a rule, active = well fitted cell-killing curve with a large enough effect; inconclusive = small, poorly fitted or top-dose-only effect, or effect the other way; inactive = flat fitted curve, though single readings scatter.

Experiment: qHTS assay for cell viability of HEK293 cells (AID 743288); note: nearly all actives have a fitted effect of over 50% in size
Settings: ATP luminescence (CellTiter-Glo), 18 h; max response: active compounds read low
Method in brief: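 HEK293 parental, 2,000 cells/well; ≥5 h pre-incubation 37 C; pintool compound addition; 18 h, 37 C; CellTiter-Glo 30 min RT; luminescence read.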

| SMILES | max response |
| --- | --- |
| CCn1cc(C(=O)O)c(=O)c2ccc(C)nc21 | 1.7% and -2.87% |
| CC(=O)c1ccc(S(=O)(=O)NC(=O)NC2CCCCC2)cc1 | 4.87% and -10.8% |
| CN(C)CCC(c1ccccc1)c1ccccn1 (stereo unspecified) | 2.94% |
| O=c1cc(-c2ccc(O)cc2)oc2cc(O)cc(O)c12 | -29.2% and -22.7% |
| CC(=O)O[C@]1(C(C)=O)CC[C@H]2[C@@H]3C=C(Cl)C4=CC(=O)[C@@H]5C[C@@H]5[C@]4(C)[C@H]3CC[C@@]21C | -22.8% |
| CC(=O)N[C@@H](CS)C(=O)O | -3.84% |
| CCCCC1C(=O)N(c2ccccc2)N(c2ccccc2)C1=O | -8.44% and -3.31% |
| O=C1NC(=O)C(c2ccccc2)(c2ccccc2)N1 | 6.32% and -2.27% and 1.15% |

Experiment: qHTS assay for cell viability of the p53RE-bla HCT-116 cell line (AID 743292); note: nearly all actives have a fitted effect of over 55% in size
Settings: p53RE-bla HCT-116 viability, ATP luminescence, 16 h; series mostly up to 95 µM
Method in brief: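 HCT-116 p53RE-bla cells seeded 4,000/well; 5 h at 37 C; compound (DMSO) added; 16 h at 37 C; CellTiter-Glo added, 30 min RT; luminescence read.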

| SMILES | Potency |
| --- | --- |
| CCn1cc(C(=O)O)c(=O)c2ccc(C)nc21 | inactive |
| CC(=O)c1ccc(S(=O)(=O)NC(=O)NC2CCCCC2)cc1 | inactive |
| CN(C)CCC(c1ccccc1)c1ccccn1 (stereo unspecified) | inactive |
| O=c1cc(-c2ccc(O)cc2)oc2cc(O)cc(O)c12 | inactive |
| CC(=O)O[C@]1(C(C)=O)CC[C@H]2[C@@H]3C=C(Cl)C4=CC(=O)[C@@H]5C[C@@H]5[C@]4(C)[C@H]3CC[C@@]21C | inactive |
| CC(=O)N[C@@H](CS)C(=O)O | inactive |
| CCCCC1C(=O)N(c2ccccc2)N(c2ccccc2)C1=O | inactive |
| O=C1NC(=O)C(c2ccccc2)(c2ccccc2)N1 | inactive |
